# Test results published in ChEMBL document CHEMBL1961873, “Compounds: GSK PKIS; Assays: Nanosyn kinase panel” (2012).
# Legend:
# [1] = target: Platelet-derived growth factor receptor beta (Homo sapiens) (UniProt P09619); conditions: at 1 µM;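 also: each value is a mean percent inhibition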
# [2] = target: Tyrosine-protein kinase FRK (Homo sapiens) (UniProt P42685); conditions: at 0.1 µM
# [3] = target: Tyrosine-protein kinase FRK (Homo sapiens) (UniProt P42685); conditions: at 1 µM
# [4] = target: Protein-tyrosine kinase 2-beta (Homo sapiens) (UniProt Q14289); conditions: at 0.1 µM
# Protein-tyrosine kinase 2-beta (Homo sapiens), sequence (Q14289 whole entry, looked up): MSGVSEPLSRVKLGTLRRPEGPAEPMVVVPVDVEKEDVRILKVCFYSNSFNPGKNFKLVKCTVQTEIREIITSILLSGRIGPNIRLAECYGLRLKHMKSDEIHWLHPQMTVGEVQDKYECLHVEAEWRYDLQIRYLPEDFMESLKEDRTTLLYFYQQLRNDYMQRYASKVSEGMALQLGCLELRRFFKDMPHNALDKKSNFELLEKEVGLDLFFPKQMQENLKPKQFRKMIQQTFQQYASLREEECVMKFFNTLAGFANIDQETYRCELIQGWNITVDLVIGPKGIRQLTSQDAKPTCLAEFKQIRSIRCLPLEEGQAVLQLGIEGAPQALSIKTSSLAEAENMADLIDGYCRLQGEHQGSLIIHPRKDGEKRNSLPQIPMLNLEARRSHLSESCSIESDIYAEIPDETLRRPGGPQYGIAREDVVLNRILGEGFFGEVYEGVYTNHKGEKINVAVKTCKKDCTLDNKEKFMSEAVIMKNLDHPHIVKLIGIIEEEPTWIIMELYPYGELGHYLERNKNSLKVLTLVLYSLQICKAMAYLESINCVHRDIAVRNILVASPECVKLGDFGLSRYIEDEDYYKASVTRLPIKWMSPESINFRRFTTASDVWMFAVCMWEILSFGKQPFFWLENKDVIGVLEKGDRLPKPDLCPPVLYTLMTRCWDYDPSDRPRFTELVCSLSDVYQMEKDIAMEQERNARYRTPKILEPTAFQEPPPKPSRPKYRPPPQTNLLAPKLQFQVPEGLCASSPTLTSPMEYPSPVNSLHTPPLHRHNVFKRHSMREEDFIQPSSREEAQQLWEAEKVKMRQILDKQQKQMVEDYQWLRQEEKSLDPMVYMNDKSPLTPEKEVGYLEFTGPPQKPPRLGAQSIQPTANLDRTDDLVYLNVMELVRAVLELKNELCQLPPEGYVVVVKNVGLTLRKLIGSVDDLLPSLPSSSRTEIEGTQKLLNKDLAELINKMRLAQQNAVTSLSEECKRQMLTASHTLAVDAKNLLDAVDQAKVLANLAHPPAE
# [5] = target: Protein-tyrosine kinase 2-beta (Homo sapiens) (UniProt Q14289); conditions: at 1 µM
# [6] = target: Proto-oncogene tyrosine-protein kinase receptor Ret (Homo sapiens) (UniProt P07949); conditions: at 0.1 µM
# Proto-oncogene tyrosine-protein kinase receptor Ret (Homo sapiens), sequence (P07949 whole entry): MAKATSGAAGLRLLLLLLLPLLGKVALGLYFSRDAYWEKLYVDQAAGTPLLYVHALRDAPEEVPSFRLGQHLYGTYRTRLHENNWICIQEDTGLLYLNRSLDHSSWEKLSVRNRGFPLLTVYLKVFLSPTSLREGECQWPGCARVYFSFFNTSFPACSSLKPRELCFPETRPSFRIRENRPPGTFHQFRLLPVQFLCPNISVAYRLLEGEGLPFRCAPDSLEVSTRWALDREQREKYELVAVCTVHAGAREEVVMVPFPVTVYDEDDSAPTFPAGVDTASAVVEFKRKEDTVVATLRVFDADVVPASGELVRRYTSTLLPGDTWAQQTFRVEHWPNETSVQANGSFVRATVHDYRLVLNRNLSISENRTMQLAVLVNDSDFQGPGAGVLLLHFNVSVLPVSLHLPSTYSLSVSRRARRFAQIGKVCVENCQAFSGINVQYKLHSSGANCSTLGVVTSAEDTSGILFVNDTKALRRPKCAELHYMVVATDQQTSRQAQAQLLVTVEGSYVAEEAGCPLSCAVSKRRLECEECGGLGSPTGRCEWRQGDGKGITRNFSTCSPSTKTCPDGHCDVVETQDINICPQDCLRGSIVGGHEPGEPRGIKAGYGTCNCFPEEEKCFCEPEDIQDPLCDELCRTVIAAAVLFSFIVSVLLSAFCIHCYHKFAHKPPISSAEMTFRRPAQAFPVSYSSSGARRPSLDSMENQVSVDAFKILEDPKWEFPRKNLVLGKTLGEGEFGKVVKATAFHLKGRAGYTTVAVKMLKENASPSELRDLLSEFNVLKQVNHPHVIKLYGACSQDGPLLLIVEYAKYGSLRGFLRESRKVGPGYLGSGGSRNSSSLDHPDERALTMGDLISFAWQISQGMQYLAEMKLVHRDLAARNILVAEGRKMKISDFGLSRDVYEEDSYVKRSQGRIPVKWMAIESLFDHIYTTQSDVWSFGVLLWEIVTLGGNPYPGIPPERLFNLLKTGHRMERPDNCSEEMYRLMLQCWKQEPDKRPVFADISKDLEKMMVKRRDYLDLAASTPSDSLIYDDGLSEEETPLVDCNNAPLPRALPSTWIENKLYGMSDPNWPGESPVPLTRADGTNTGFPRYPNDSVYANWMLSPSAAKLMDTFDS
# [7] = target: Proto-oncogene tyrosine-protein kinase receptor Ret (Homo sapiens) (UniProt P07949); conditions: at 1 µM
# [8] = test system: Proto-oncogene tyrosine-protein kinase receptor Ret (Homo sapiens), P07949 [V804L]; conditions: at 0.1 µM
# Proto-oncogene tyrosine-protein kinase receptor Ret (Homo sapiens), P07949 [V804L], sequence (P07949 whole entry V804L): as the sequence (P07949 whole entry) above, with V804L counted along it
# [9] = test system: Proto-oncogene tyrosine-protein kinase receptor Ret (Homo sapiens), P07949 [V804L]; conditions: at 1 µM
# [10] = test system: Proto-oncogene tyrosine-protein kinase receptor Ret (Homo sapiens), P07949 [Y791F]; conditions: at 0.1 µM
# Proto-oncogene tyrosine-protein kinase receptor Ret (Homo sapiens), P07949 [Y791F], sequence (P07949 whole entry Y791F): as the sequence (P07949 whole entry) above, with Y791F counted along it
# [11] = test system: Proto-oncogene tyrosine-protein kinase receptor Ret (Homo sapiens), P07949 [Y791F]; conditions: at 1 µM
# [12] = target: Macrophage-stimulating protein receptor (Homo sapiens) (UniProt Q04912); conditions: at 0.1 µM
# [13] = target: Macrophage-stimulating protein receptor (Homo sapiens) (UniProt Q04912); conditions: at 1 µM
# [14] = target: Proto-oncogene tyrosine-protein kinase ROS (Homo sapiens) (UniProt P08922); conditions: at 0.1 µM
# [15] = target: Proto-oncogene tyrosine-protein kinase ROS (Homo sapiens) (UniProt P08922); conditions: at 1 µM
# [16] = target: Proto-oncogene tyrosine-protein kinase Src (Homo sapiens) (UniProt P12931); conditions: at 0.1 µM
# Proto-oncogene tyrosine-protein kinase Src (Homo sapiens), sequence (P12931 2-536 limits assumed): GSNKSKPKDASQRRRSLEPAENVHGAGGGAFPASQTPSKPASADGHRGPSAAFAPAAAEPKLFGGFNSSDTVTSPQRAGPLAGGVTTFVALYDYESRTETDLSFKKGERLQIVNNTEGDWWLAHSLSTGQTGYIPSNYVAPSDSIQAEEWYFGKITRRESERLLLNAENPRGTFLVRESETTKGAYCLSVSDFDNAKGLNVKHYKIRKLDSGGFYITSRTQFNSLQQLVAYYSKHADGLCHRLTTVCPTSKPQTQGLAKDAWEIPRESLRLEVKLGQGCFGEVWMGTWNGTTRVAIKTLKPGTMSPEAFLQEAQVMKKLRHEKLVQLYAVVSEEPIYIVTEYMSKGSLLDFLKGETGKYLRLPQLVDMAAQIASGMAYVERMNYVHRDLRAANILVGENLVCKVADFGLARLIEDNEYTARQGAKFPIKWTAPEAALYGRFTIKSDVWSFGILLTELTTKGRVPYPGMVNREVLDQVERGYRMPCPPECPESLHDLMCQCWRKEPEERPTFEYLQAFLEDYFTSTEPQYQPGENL
# [17] = target: Proto-oncogene tyrosine-protein kinase Src (Homo sapiens) (UniProt P12931); conditions: at 1 µM
# [18] = target: Tyrosine-protein kinase Srms (Homo sapiens) (UniProt Q9H3Y6); conditions: at 0.1 µM
# Tyrosine-protein kinase Srms (Homo sapiens), sequence (Q9H3Y6 whole entry): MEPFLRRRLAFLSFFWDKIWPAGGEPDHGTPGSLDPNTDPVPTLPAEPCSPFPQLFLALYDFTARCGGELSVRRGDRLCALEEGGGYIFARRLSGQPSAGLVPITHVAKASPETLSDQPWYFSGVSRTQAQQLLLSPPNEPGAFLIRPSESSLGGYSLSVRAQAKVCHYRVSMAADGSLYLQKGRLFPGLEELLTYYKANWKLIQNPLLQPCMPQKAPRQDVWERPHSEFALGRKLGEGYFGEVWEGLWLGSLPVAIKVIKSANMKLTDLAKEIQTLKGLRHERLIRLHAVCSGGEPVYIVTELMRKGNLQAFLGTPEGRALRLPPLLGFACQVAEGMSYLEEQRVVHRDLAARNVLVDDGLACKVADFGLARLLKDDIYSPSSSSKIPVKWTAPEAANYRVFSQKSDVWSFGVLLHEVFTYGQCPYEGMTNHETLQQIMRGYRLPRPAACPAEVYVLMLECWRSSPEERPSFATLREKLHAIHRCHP
# [19] = target: Tyrosine-protein kinase Srms (Homo sapiens) (UniProt Q9H3Y6); conditions: at 1 µM
# [20] = target: Tyrosine-protein kinase SYK (Homo sapiens) (UniProt P43405); conditions: at 0.1 µM;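 also: reported percentages are mean inhibition values for SYK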
# Tyrosine-protein kinase FRK (Homo sapiens), sequence (P42685 whole entry): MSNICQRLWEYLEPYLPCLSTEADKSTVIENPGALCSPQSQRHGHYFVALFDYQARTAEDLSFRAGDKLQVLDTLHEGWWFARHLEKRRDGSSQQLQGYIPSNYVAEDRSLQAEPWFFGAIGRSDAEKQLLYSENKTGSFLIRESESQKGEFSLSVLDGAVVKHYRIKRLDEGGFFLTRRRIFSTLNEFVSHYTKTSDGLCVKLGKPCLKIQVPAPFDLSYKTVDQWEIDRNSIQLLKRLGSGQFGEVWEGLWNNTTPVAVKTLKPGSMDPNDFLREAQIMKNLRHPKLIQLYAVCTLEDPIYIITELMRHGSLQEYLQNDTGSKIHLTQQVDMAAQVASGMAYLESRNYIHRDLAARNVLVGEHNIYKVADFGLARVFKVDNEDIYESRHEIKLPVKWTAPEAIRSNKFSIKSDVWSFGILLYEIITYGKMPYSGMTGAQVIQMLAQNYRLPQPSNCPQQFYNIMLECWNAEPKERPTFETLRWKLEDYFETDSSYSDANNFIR
# Platelet-derived growth factor receptor beta (Homo sapiens), sequence (P09619 whole entry): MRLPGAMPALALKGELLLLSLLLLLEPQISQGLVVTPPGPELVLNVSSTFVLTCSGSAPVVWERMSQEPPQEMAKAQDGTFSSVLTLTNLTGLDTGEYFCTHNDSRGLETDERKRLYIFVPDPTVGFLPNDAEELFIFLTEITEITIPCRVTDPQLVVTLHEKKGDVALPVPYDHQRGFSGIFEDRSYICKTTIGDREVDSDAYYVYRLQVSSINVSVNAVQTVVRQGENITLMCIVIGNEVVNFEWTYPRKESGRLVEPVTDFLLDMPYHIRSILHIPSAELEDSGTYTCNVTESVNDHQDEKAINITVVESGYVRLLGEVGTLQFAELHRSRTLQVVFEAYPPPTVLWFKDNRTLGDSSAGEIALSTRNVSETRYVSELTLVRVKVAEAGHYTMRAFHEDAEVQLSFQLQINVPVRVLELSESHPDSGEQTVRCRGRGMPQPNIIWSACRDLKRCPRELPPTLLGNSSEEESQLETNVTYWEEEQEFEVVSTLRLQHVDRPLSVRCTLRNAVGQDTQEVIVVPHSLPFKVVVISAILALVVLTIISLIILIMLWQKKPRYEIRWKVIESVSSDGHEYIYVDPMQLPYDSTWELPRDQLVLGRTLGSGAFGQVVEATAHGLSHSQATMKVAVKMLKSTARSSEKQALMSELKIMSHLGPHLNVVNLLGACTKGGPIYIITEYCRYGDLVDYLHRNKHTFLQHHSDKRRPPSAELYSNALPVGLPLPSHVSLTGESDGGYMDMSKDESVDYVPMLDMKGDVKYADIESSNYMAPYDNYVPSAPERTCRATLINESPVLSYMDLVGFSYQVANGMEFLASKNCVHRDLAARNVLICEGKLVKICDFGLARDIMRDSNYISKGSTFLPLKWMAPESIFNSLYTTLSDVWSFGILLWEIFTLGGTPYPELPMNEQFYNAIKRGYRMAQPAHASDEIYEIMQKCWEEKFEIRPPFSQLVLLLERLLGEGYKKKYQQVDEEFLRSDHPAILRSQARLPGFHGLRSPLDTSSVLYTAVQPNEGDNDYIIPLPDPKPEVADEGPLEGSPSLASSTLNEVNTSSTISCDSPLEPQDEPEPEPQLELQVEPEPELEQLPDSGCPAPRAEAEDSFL
SMILES,inhibition [1] [%],inhibition [2] [%],inhibition [3] [%],inhibition [4] [%],inhibition [5] [%],inhibition [6] [%],inhibition [7] [%],inhibition [8] [%],inhibition [9] [%],inhibition [10] [%],inhibition [11] [%],inhibition [12] [%],inhibition [13] [%],inhibition [14] [%],inhibition [15] [%],inhibition [16] [%],inhibition [17] [%],inhibition [18] [%],inhibition [19] [%],inhibition [20] [%]
NS(=O)(=O)c1ccc(N/N=C2\C(=O)Nc3ccc(C(=O)NCc4ccncc4)cc32)cc1,85.3,1.15,0.41,3.79,8.61,11.1,49.3,31.4,75.2,10.6,51.9,1.31,7.54,3.91,4.83,2.77,29.2,0.62,1.01,-2.4
COc1cc(Nc2ncc(-c3ccccc3)o2)cc(OC)c1,62.9,0.8,4.62,6.76,9.54,7.16,8.97,4.73,11.9,8.14,13.2,4.66,-0.05,3.98,11.9,14.9,49.7,2.58,3.5,-2.45
CCS(=O)(=O)c1ccc(OC)c(Nc2ncc(-c3cccc(C(C)=O)c3)o2)c1,84.3,3.25,14.2,5.43,8.24,7.26,33.6,5.03,28.8,6.91,39.2,-2.76,3.79,3.34,16.5,16.3,70.7,0.94,17.7,-5.14
Cc1ccc(-c2cc3c(NC(=O)C4CC4)ncnc3o2)cc1,24.5,2.14,0.91,9.96,10.2,8.44,27.6,6.9,13.6,8.23,12.9,-0.25,11.4,11.1,16.3,1.85,24.4,-1.85,-5.36,-5.27
CCn1c(-c2nonc2N)nc2cncc(C(=O)NCCNC)c21,12.4,3.22,3.52,4.6,8.62,6.45,7.16,4.21,17.1,7.45,12.2,1.51,1.07,3.34,14,8.77,6.62,-2.48,-2.36,-1.48
Cc1c2ccc(N(C)c3ccnc(Nc4cccc(S(N)(=O)=O)c4)n3)cc2nn1C,79.2,10.4,46.1,10.9,39,44.6,77.5,10.1,37.3,60.6,80.3,2.6,9.61,38.7,78.1,40.5,82.8,1.27,17.6,-4.22
CCS(=O)(=O)c1ccc(OC)c(Nc2ncc(-c3cccc(F)c3)o2)c1,83.5,10.5,46.4,11,22.9,13.5,56.6,7.78,33.8,15.9,56.6,10.3,6.8,8.05,27.5,49.4,89.3,3.47,18.5,0.45
N#Cc1cccc(Nc2ncc(-c3ccccc3)o2)c1,26.1,0.92,3.54,1.87,7.64,2.14,3.79,0.71,14.4,0.39,10.8,-0.08,-1.06,2.33,3.19,6.64,19.9,2.21,2.55,1.05
Cc1cc(O)cc(C)c1/C=C/c1cncc(C(N)=O)c1,42,2.65,14.2,8.94,8.75,3.99,8.88,0.84,4.4,3.94,8.63,1.41,4.46,4.48,6.31,5.55,54.2,5.08,31.6,-0.5
CS(=O)(=O)Nc1ccc(-c2ccc3c(NC(=O)C4CC4)n[nH]c3c2)cc1,8.42,1.21,1.03,9.87,8.59,3.92,6.93,4.24,8.77,6.88,6.93,1.04,7.91,11.3,11.7,-4.32,8.03,-0.44,0.5,-4.62
c1ccc(-c2n[nH]cc2-c2ccnc(-c3ccc(OCCn4ccnc4)cc3)c2)nc1,65.6,1.69,2.79,2.99,3.76,2,9.49,2.75,13.2,2.44,19.1,3.8,3.01,3.08,10.7,-2.63,8.69,0.16,3.94,-0.7
Cc1cc(O)cc(C)c1/C=C/c1cncc(C(=O)OC(C)(C)C)c1,43.3,3.51,20.1,13.2,7.22,5.39,7.34,3.42,11.6,4.05,12.1,8.51,8.66,6.94,10.4,14.1,58.6,10.2,43.4,-0.49
O=C(Nc1n[nH]c2nnc(-c3cccnc3)cc12)C1CC1,4.59,-0.62,-0.08,1.2,1.77,-1.02,1.55,0.89,1.74,1.5,3.64,-2.07,-3.95,-0.02,1.38,0.98,2.5,2.39,0.54,1.35
